Hits are enriched below; roughly 5.3% of the tested compounds scored in any of these assays.
HCV inh – blocks hepatitis C virus. Potency, µM (series often up to 41.8 µM), inactives show at the highest dose activity change, negative = inhibition, hits mostly inhibitors. 340,000 tested, 3.4% active. Huh7.5.1 HCVcc-Cre infection, luciferase reporter, 44 h. AID 651820; active means well fitted inhibition curve with a large enough effect; inconclusive means small, poorly fitted or top-dose-only effect, or another doubt; inactive means no such curve, though single readings can be large or run the other way
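Cells seeded at 1,000/well and cultured 4 h, then compounds added followed by HCVcc-Cre virus (~0.5 moi). After 44 h further culture, luciferase substrate was added, plates held 15 min at room temperature, and luminescence read for 15 sec.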
LASV entry inh – inhibitors of Lassa virus binding or cell entry | Lassa virus pseudotype entry inhibition, cell reporter | 300,000 tested, 1.2% active | AID 540256 | Potency, µM (top dose mostly 37.9 µM), for inactives: top-dose activity change, negative = inhibition, hits mostly inhibitors; calls by dose curve; tested in HEK293 cells; further: nearly all actives have a fitted effect of over 50% in size
Vaccinia Venus – vaccinia inhibition (Venus reporter) | Vaccinia virus Venus reporter expression, fluorescence | Potency, µM (doses to about 36.5 µM), inactives show top-dose activity change, negative = inhibition, most hits filed as inhibitors | 330,000 tested, 0.46% active | AID 720580; calls by dose curve; tested in A549 cells; further: nearly all actives have a fitted effect of over 30% in size
Vaccinia mCherry – vaccinia inhibition (mCherry reporter). Potency, µM (top dose mostly 36.5 µM), for inactives: at the highest dose activity change, negative = inhibition, most hits filed as inhibitors. 310,000 tested, 0.63% active. AID 720579. Vaccinia virus mCherry reporter infection, fluorescence; calls by dose curve; tested in A549 cells; further: nearly all actives have a fitted effect of over 35% in size
FMDV inh – foot and mouth disease virus antiviral activity | FMDV antiviral cell-based qHTS | Potency, µM (series often up to 57.9 µM), inactives show at the top dose activity change, negative = inhibition, most hits filed as inhibitors | 410,000 tested, 1.2% active | AID 1159524; calls by dose curve; tested in HEK293T cells; further: read-out not given here; nearly all actives have a fitted effect of over 45% in size
MARV entry inh – blocks Marburg virus binding to or entry into cells; Potency, µM (top dose mostly 37.8 µM), for the others: at the top dose activity change, negative = inhibition, most hits filed as inhibitors; 300,000 tested, 1.8% active; Marburg virus pseudotyped entry inhibition, cell reporter; AID 540276; calls by dose curve; tested in HEK293 cells
* = called active by the depositor; i = inactive; ? = inconclusive; . = no result given; [ ] = dose if it differs, or a comment. On the % scale 0 is the no-effect control and ±100 the full control effect; potency means the concentration at half of the fitted maximal effect.

SMILES | HCV inh | LASV entry inh | Vaccinia Venus | Vaccinia mCherry | FMDV inh | MARV entry inh
C=C1CCC[C@]2(C)C[C@H]3OC(=O)[C@H](CNCCc4ccccc4OC)C3CC12 (some centres undefined) | . | . | . | . | -26% | .
CCOC(=O)C1(CCc2ccccc2)CCN(Cc2cnc(N(C)C)s2)CC1 | ? | ? | -10% | i | -25% | ?
COc1ccc(N2CCN(CCCN)CC2)cc1 | 10µM* | ? | 6% | -8% | -19% | ?
CCc1ccc2oc(-c3cc(N)ccc3O)nc2c1 | ? | ? | -12% | . | 25µM* | ?
CCOc1cc(/C=N/O)cc(Br)c1OCC | ? | -22% | . | . | -20% | 13%
CCCCCCCC1=Cc2ccccc2C(C(C(C)=O)C(=O)OC)N1C(=O)OC (centres undefined) | . | . | . | . | . | -5%[14.2 µM]
NC(=NC1C2CC3CC(C2)CC1C3)Nc1ccc(I)cc1 (centres undefined) | . | . | ? | -21% | -17% | .
CCCC(=O)NC(c1ccc(Cl)cc1Cl)c1ccc2cccnc2c1O (centres undefined) | ? | ? | ? | ? | -12% | 2.2µM*
COC(=O)C1=C(c2ccc(F)cc2OCc2ccccc2)C[C@@H]2CC[C@H]1N2C(=O)NC1Cc2ccccc2C1 | 11µM* | . | ? | -14% | -18% | .
COc1ccc(C(Nc2ccccn2)c2ccc3ccc(C)nc3c2O)cc1C (centres undefined) | . | ? | -8% | -13% | -25% | ?
S=c1[nH]nc(C2CC2c2ccc(Cl)cc2)n1-c1ccc(Cl)cc1 (centres undefined) | 14% | 16µM* | ? | -27% | -12% | -21%
O=C(CCl)N=c1sccn1Cc1ccccc1Cl | 0.56µM* | ? | -17% | i | ? | ?
CC1=CC(C)(C)Nc2ccc(OC(=O)CN3C(=O)c4ccccc4C3=O)cc21 | 25µM* | ? | 65% | -12% | ? | ?
CC(C)(C)c1ccc2c(c1)OC(C(=O)N/N=C\c1ccc[nH]1)CO2 (centres undefined) | 1µM* | . | . | . | ? | .
O=C(c1cc(COc2c(F)cccc2F)on1)N1CCC(c2ccncc2)CC1 | 5µM* | -8% | -4% | -22% | -4% | ?
C[C@@H]1CN(Cc2ccc3c(c2)CN(Cc2cccc(O)c2)CCO3)C[C@H](C)O1 | . | . | -2% | -3% | -26% | .
c1ccc(C(c2ccccc2)N2CC3(CCNCC3)C2)cc1 | . | . | . | . | -3% | .
O=C(CCl)N=c1sccn1Cc1ccc(Cl)cc1Cl | 0.56µM* | ? | -14% | i | ? | ?
CN(Cc1ccccc1OCCO)CC1CCCN(CCc2ccc(Cl)cc2)C1 (centres undefined) | ? | . | . | . | -13% | .
Cc1ccnc(NC(c2cccc(O)c2)c2ccc3ccc(C)nc3c2O)c1 (centres undefined) | . | -9%[46.1 µM] | -7% | -15% | -17% | 3%[46.1 µM]
C[C@H]1CC[C@H]2C(=O)N(Cc3ccc(Cl)cc3)C[C@H](O)CN2[C@H]1c1ccc(Br)cc1 | . | . | . | . | . | -2%[14.2 µM]
CCNC(=O)COc1ccc(/C=C2\COc3ccccc3C2=O)cc1OC | ? | 15µM* | -23% | -7% | 28µM* | ?
Cc1cc(C)c2oc(-c3cccc(NC(=O)COc4ccc(Cl)cc4C)c3C)nc2c1 | . | . | 6% | 25% | . | .
CC(=O)NC(c1ccco1)c1cc(F)c2cccnc2c1O (centres undefined) | . | . | . | . | -23% | .
COc1ccc(C(=O)Nc2cccc(/C=C/c3nc4ccccc4c(=O)[nH]3)c2)cc1 | 1.3µM* | . | . | . | ? | .
SMILES | HCV inh | LASV entry inh | Vaccinia Venus | Vaccinia mCherry | FMDV inh | MARV entry inh
c1ccc(Cn2nnc3c(N4CCc5ccccc5C4)ncnc32)cc1 | -24% | 2% | -12% | -21% | -9% | -4%
COc1ccc(-c2cnc3c(NC=O)cc(-c4ccc(F)cc4)cn23)cc1OC | . | . | ? | 11µM* | ? | .
O=C(/C=C/c1ccc(N2CCC(c3ccccc3)=N2)cc1)c1ccccc1 | ? | -9% | i | i | 18% | 3%
COc1ccc(-c2cnc3c(NC=O)cc(-c4cc(OC)c(OC)c(OC)c4)cn23)cc1OC | . | . | -25% | -12% | -17% | .
Cc1nc(NC(=O)c2ccc(F)cc2)sc1C(=O)Nc1ccc2c(c1)CCC2 | 7% | -21% | -17% | -14% | . | -6%
O=C(O)CSc1nc(-c2cccs2)cc(C(F)(F)F)n1 | -22% | 9% | 6% | 6% | -14% | ?
CCOCCCNC(=S)N1CCCN(c2nc3cc(C)cc(C)c3cc2C#N)CC1 | 11µM* | 1% | -28% | ? | -10% | ?
CCN1/C(=C/c2ccc3cc(C)ccc3[n+]2CC)Sc2cc(C)c(C)cc21 | 1.1µM* | 2µM* | i | ? | ? | ?
CCOC(=O)c1sc(NC(=S)NC(=O)c2ccccc2)c(C(=O)OCC)c1C | ? | -6% | -3% | -14% | -17% | -19%
CCSc1nc(N)c(C#N)c(-c2ccccc2Cl)c1C#N | -28% | -13% | . | . | -25% | -1%
CCOc1ccc(NC(=O)CSc2nnc(-c3ccc(C)cc3)c(-c3ccc(C)cc3)n2)cc1 | . | 14%[46.1 µM] | -17% | -17% | -22% | .
Cc1cccc(NC(c2cccc(Cl)c2)c2ccc3cccnc3c2O)n1 (centres undefined) | . | 10µM* | ? | ? | -12% | ?
COC(=O)C1=C(c2ccc(F)cc2OCc2ccccc2)C[C@@H]2CC[C@H]1N2C(=O)NCc1ccc(F)cc1 | ? | . | -26% | -32% | -31% | .
O=C(Nc1cccc(/C=C/c2nc3ccccc3c(=O)[nH]2)c1)c1ccccc1Cl | 5µM* | . | . | . | 12% | .
O/N=C(/C[n+]1ccsc1)c1ccc(I)cc1 | . | . | ? | -7% | . | .
CCc1ccccc1NC(=O)c1ccc2nc(C(C)C)oc2c1 | . | -6%[46.1 µM] | -24% | ? | ? | .
COC(=O)C1=C(C(=O)OC)[C@@H]2N(C)c3ccc(OC)cc3[C@@]23C[C@@H](C(=O)OC)N(C(=O)c2ccc(Br)cc2)C3=N1 | -9% | . | 11µM* | ? | ? | .
COc1ccc(OC)c2c1C(=O)c1ccccc1C2=O | -14% | -10% | 77% | -5% | -3% | 0%
O=C(c1ccc(CSc2nc3ccncc3[nH]2)cc1)N1CCCCC1 | 1%[8.37 µM] | -12% | -11% | -5% | -14% | -6%
Cc1cccc(NC(=O)C2CCCN(S(=O)(=O)c3c(C)n[nH]c3C)C2)c1 (centres undefined) | . | -5%[46.1 µM] | -6% | i | -15% | 15%[46.1 µM]
Cc1cc(C)c(-c2csc(NC(=O)/C=C/c3cccs3)n2)c(C)c1 | 10µM* | ? | ? | ? | ? | ?
Cc1cc(Cl)c2oc(C(=O)N3CCOCC3)c(C)c2c1 | . | . | -11% | i | 57% | .
N#Cc1c(-c2ccco2)cc(C2CC2)nc1N | 25µM* | 4% | . | . | -15% | -22%
NC(=O)c1c(NC(=O)c2ccc([N+](=O)[O-])o2)sc2c1CCCC2 | ? | ? | -23% | ? | 27% | -2%[46.1 µM]

High-throughput results deposited in PubChem BioAssay by National Center for Advancing Translational Sciences (NCATS).
